Active and inactive are the calls of the source.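 Rule for the calls, unless noted: active = compound raises GLP1 secretion from the human gut endocrine cells, with no numeric limit stated; inactive = the rest.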

The text below walks through data of PubChem BioAssay.

Assay [1] can be described thus: Wnt pathway potentiators raising nuclear beta-catenin – imaging, WNT3A-conditioned medium, mouse C2C12, NPC library, primary screen (AID 1117326; in the data active = nuclear beta-catenin stimulation mostly above about 4.2%, no sharp cut-off; inactive = mostly below about 10%; note: reference of the scale not given here). The following applies: stronger effect = higher value.
A short description of assay [2]: stimulators of insulin release from INS-1E, primary screen, cell-based, 5 mM glucose, NPC library (AID 1117329;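 active = compound raises insulin release from rat beta cells at 5 mM glucose, no numeric limit stated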; note: reference of the scale not given here). As to conditions: rat INS-1E insulin secretion, at 10 µM, stronger effect = higher value.
The nature of assay [3]: growth inhibition of GSK3B-pretreated HCT116 cells – cell-based, CellTiter-Glo, 0.2 to 20 µM (AID 1117336;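 active = compounds lowering colon cancer cell viability after pretreatment blocking the GSK3B kinase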). As to conditions: HCT116 viability after GSK3B inhibitor, at 20 µM, stronger effect = higher value.
Assay [4] is described as follows: inhibition of endothelial tube formation, primary screen, imaging, VEGF stimulated, CD31 staining, tube area, NPC library (AID 1117340;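 active = compound that reduces growth-factor-driven endothelial tube area in a mixed cell culture, no cutoff stated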). The following applies: VEGF-stimulated ADSC/ECFC co-culture, at 10 µM, stronger effect = higher value.
The nature of assay [5]: GLP1 release stimulators, primary, NCI-H716, NPC library (AID 1117341). Note: reference of the scale not given here. As to conditions: NCI-H716 cells, at 10 µM, stronger effect = higher value.
Assay [6] can be described thus: HCT116 colon cancer cell growth inhibition, primary screen, CellTiter-Glo luminescence, NPC library (AID 1117342;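 active = compounds that lower survival of HCT116 colon cancer cells in the luminescence readout, no numeric limit stated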). As to conditions: at 20 µM (top of the series). A general note: Cellular ATP, detected with luciferase, serves as a proxy for viable cell number.
A short description of assay [7]: reduced SW480 viability measured with CellTiter-Glo, NPC library, primary (AID 1117343;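 active = compounds that lower viability of the colon cancer cells in the luminescence readout, with no numeric limit stated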). The following applies: CellTiter-Glo luminescence; at 20 µM (top of the series).
A short description of assay [8]: NPC library primary testing for decreased DLD-1 cell viability via CellTiter-Glo (AID 1117346;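 active = compounds that lower survival of DLD-1 colon cancer cells in the luminescence readout, no cutoff given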). As to conditions: DLD-1 viability, CellTiter-Glo luminescence; at 20 µM (top of the series).

As to `O=C(Oc1ccccc1)c1ccccc1O`, the nuclear beta-catenin stimulation in assay [1] (at 10 µM) is -0.5% (inactive); in assay [1] (stimulation, at 2 µM), -1%. The insulin secretion stimulation in assay [2] was -1.5% (inactive). Moreover, the viability decrease in assay [3] is -4.35% (inactive). For the same molecule, the tube area decrease in assay [4] was 14.3% (inactive). Further, the GLP1 secretion stimulation in assay [5] was -1.2% (inactive). Moreover, the inhibition of viability in assay [6] was 9.1% (inactive). Besides, the viability decrease (inhibition) is 84.4% (active) in assay [7] and 12.1% (inactive) in assay [8].
As to `CCOc1cc(OCC)c(C(=O)CCC(=O)O)cc1OCC`, the nuclear beta-catenin stimulation is -1.4% (inactive) in assay [1] (at 10 µM) and 0.2% in assay [1] (stimulation, at 2 µM). In addition, the insulin secretion stimulation in assay [2] is 0.5% (inactive). For the same molecule, the viability decrease in assay [3] was -11.3% (inactive). The tube area decrease in assay [4] was 3.4% (inactive). The GLP1 secretion stimulation in assay [5] was -1.3% (inactive). The inhibition of viability in assay [6] is 11.4% (inactive). Besides, the figures for the viability decrease (inhibition) in assay [7] and in assay [8] were 0.4% (inactive) and 3.7% (inactive), respectively.
In the case of `CNC(=O)c1c(I)c(NC(=O)CCCCC(=O)Nc2c(I)c(C(=O)O)c(I)c(C(=O)NC)c2I)c(I)c(C(=O)O)c1I`, the nuclear beta-catenin stimulation was -0.7% (inactive) in assay [1] (at 10 µM) and 2.2% in assay [1] (stimulation, at 2 µM). The insulin secretion stimulation in assay [2] was -0.3% (inactive). Besides, the viability decrease in assay [3] is -17.5% (inactive). Also, the tube area decrease in assay [4] is -0.8% (inactive). Moreover, the GLP1 secretion stimulation in assay [5] was -0.4% (inactive). In addition, the inhibition of viability in assay [6] was 9.4% (inactive). For the same molecule, the viability decrease (inhibition) in assay [7] was -3.6% (inactive); in assay [8], -2.4% (inactive).
In the case of `NC(=O)CC[C@@H]1NC(=O)[C@H](Cc2ccccc2)NC(=O)[C@H](Cc2ccc(O)cc2)NC(=O)CCSSC[C@@H](C(=O)N2CCC[C@H]2C(=O)N[C@@H](CCCN=C(N)N)C(=O)NCC(N)=O)NC(=O)[C@H](CC(N)=O)NC1=O`, the nuclear beta-catenin stimulation is -0.6% (inactive) in assay [1] (at 10 µM) and -1.2% in assay [1] (stimulation, at 2 µM). The insulin secretion stimulation in assay [2] is 0.8% (inactive). Besides, the viability decrease in assay [3] is 8.4% (inactive). Further, the tube area decrease in assay [4] was 3.9% (inactive). The GLP1 secretion stimulation in assay [5] is 2.4% (inactive). Further, the inhibition of viability in assay [6] was 1% (inactive). Besides, the viability decrease (inhibition) is 1.3% (inactive) in assay [7] and -0.2% (inactive) in assay [8].
Take `O=C(CO)[C@@H](O)[C@H](O)[C@@H](O)C(=O)O`: the nuclear beta-catenin stimulation in assay [1] (at 10 µM) was -2.6% (inactive); in assay [1] (stimulation, at 2 µM), -0.9%. Further, in assay [2], the insulin secretion stimulation is 0.7% (inactive). The viability decrease in assay [3] is -2.4% (inactive). The tube area decrease in assay [4] is -0.1% (inactive). The GLP1 secretion stimulation in assay [5] was -5.4% (inactive). Further, the inhibition of viability in assay [6] was 2.2% (inactive). In addition, the viability decrease (inhibition) in assay [7] is 0.3% (inactive); in assay [8], -3.1% (inactive).
For the molecule `Oc1ccccc1C=NCc1ccccc1`, the nuclear beta-catenin stimulation in assay [1] (at 10 µM) is -0.8% (inactive); in assay [1] (stimulation, at 2 µM), -0.6%. Further, in assay [2], the insulin secretion stimulation was -2.2% (inactive). In addition, in assay [3], the viability decrease was 0.9% (inactive). The tube area decrease in assay [4] is -29.7% (inactive). Besides, the GLP1 secretion stimulation in assay [5] is 3.8% (inactive). Besides, in assay [6], the inhibition of viability was 0.1% (inactive). The values for the viability decrease (inhibition) in assay [7] and in assay [8] were 13.6% (inactive) and 0.75% (inactive), respectively.
With `CCOC(=O)c1ccc(O)c(O)c1`, the nuclear beta-catenin stimulation in assay [1] (at 10 µM) is 4.9% (inactive); in assay [1] (stimulation, at 2 µM), 3.4%. Further, in assay [2], the insulin secretion stimulation is 4% (inactive). Besides, the viability decrease in assay [3] was 88.4% (active). The tube area decrease in assay [4] was 24% (inactive). For the same molecule, in assay [5], the GLP1 secretion stimulation is -0.3% (inactive). For the same molecule, the inhibition of viability in assay [6] is 63.9% (active). The viability decrease (inhibition) was 77.7% (active) in assay [7] and 56.4% (active) in assay [8].
In the case of `NC[C@H]1O[C@H](O[C@H]2[C@H](O[C@@H]3O[C@H](CO)[C@@H](O)[C@H]3O)C(O)[C@H](N)C[C@@H]2N)[C@H](N)[C@@H](O)[C@@H]1O` (stereo partly specified), the nuclear beta-catenin stimulation in assay [1] (at 10 µM) was 0.5% (inactive); in assay [1] (stimulation, at 2 µM), 2.2%. In assay [2], the insulin secretion stimulation was 1.4% (inactive). In addition, in assay [3], the viability decrease is -14.9% (inactive). Also, in assay [4], the tube area decrease was -12.5% (inactive). In assay [5], the GLP1 secretion stimulation was 0.7% (inactive). Moreover, in assay [6], the inhibition of viability was 2.3% (inactive). For the same molecule, the viability decrease (inhibition) in assay [7] is 0.4% (inactive); in assay [8], -14.4% (inactive).
As for `CCCCN1CCCC[C@H]1C(=O)Nc1c(C)cccc1C`, the nuclear beta-catenin stimulation in assay [1] (at 10 µM) was 0.3% (inactive); in assay [1] (stimulation, at 2 µM) it was 0.4%. In addition, in assay [2], the insulin secretion stimulation is 25.7% (active). The viability decrease in assay [3] was 26.6% (inactive). In addition, the tube area decrease in assay [4] was -20.3% (inactive). Besides, the GLP1 secretion stimulation in assay [5] was 2.9% (inactive). Further, in assay [6], the inhibition of viability is 23.7% (inactive). Also, the viability decrease (inhibition) in assay [7] is 21.1% (inactive); in assay [8], 23.1% (inactive).
Turning to `CC(=O)/C=C/C=C1/C2CCC(C2)C1(C)C` (stereo unspecified), the nuclear beta-catenin stimulation was 1.2% (inactive) in assay [1] (at 10 µM) and 3.3% in assay [1] (stimulation, at 2 µM). Besides, the insulin secretion stimulation in assay [2] was 0.6% (inactive). In addition, the viability decrease in assay [3] is -80% (inactive). Also, the tube area decrease in assay [4] is -0.7% (inactive). For the same molecule, the GLP1 secretion stimulation in assay [5] was 0.1% (inactive). Besides, the inhibition of viability in assay [6] was -1.1% (inactive). The viability decrease (inhibition) in assay [7] is 27% (inactive); in assay [8], -15.2% (inactive).
As to `CCCC(CCC)(C(=O)OCC)C(=O)OCC`, the nuclear beta-catenin stimulation in assay [1] (at 10 µM) is -1.3% (inactive); in assay [1] (stimulation, at 2 µM), -2.9%. In addition, the insulin secretion stimulation in assay [2] was 2.1% (inactive). Besides, the viability decrease in assay [3] is 11.4% (inactive). The tube area decrease in assay [4] is -3.8% (inactive). In assay [5], the GLP1 secretion stimulation is 3.5% (inactive). Further, the inhibition of viability in assay [6] is 12.2% (inactive). The viability decrease (inhibition) is 1.4% (inactive) in assay [7] and -4.9% (inactive) in assay [8].
As to `CCCCCCCCCCCC(=O)OCC(O)CO` (stereo unspecified), the nuclear beta-catenin stimulation in assay [1] (at 10 µM) is -1.2% (inactive); in assay [1] (stimulation, at 2 µM) it was 2.9%. In assay [2], the insulin secretion stimulation was -1.1% (inactive). For the same molecule, the viability decrease in assay [3] was -3.8% (inactive). For the same molecule, in assay [4], the tube area decrease was 14.2% (inactive). For the same molecule, in assay [5], the GLP1 secretion stimulation was -3.3% (inactive). For the same molecule, the inhibition of viability in assay [6] is -2.2% (inactive). The viability decrease (inhibition) was 44.7% (inactive) in assay [7] and 44.9% (inactive) in assay [8].
Turning to `CC(=O)Nc1ccc(/C=N/NC(N)=S)cc1`, the nuclear beta-catenin stimulation is 0.3% (inactive) in assay [1] (at 10 µM) and 0.5% in assay [1] (stimulation, at 2 µM). In addition, in assay [2], the insulin secretion stimulation was -2.3% (inactive). For the same molecule, in assay [3], the viability decrease was -4.65% (inactive). Moreover, the tube area decrease in assay [4] was -8.1% (inactive). Moreover, the GLP1 secretion stimulation in assay [5] was 4.3% (inactive). Besides, the inhibition of viability in assay [6] was 13.3% (inactive). In addition, the values for the viability decrease (inhibition) in assay [7] and in assay [8] were 13% (inactive) and -1.8% (inactive), respectively.
On to `Cc1cc(NS(=O)(=O)c2ccc(N)cc2)nc(C)n1`, for which the nuclear beta-catenin stimulation is 0.1% (inactive) in assay [1] (at 10 µM) and 0.7% in assay [1] (stimulation, at 2 µM). In assay [2], the insulin secretion stimulation was -1.1% (inactive). In assay [3], the viability decrease is 0.6% (inactive). In addition, the tube area decrease in assay [4] was -1.9% (inactive). The GLP1 secretion stimulation in assay [5] is -0.1% (inactive). Also, in assay [6], the inhibition of viability was -10.6% (inactive). Further, the viability decrease (inhibition) in assay [7] was 55% (active); in assay [8] it was 29.8% (inactive).
